Results taken from publication PMC4336329 (PLoS ONE, 2015).
The whole screen tested about 310,000 compounds, of which about 14,000 (4.5%) showed an effect of 50% or more. The effect is printed as a negative number. What follows is part of a selection rich in strong results, with near analogues and random picks from the rest.
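Note: peak tail current of the secondary pulse compared with the same well before compound.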

These molecules were tested against human ether-à-go-go-related gene (hERG) potassium channel (human, UniProt Q12809) (assay: primary screen, population patch clamp on CHO cells stably expressing hERG; higher = less effect of the substance).
Chain of human ether-à-go-go-related gene (hERG) potassium channel (Q12809 whole entry, looked up): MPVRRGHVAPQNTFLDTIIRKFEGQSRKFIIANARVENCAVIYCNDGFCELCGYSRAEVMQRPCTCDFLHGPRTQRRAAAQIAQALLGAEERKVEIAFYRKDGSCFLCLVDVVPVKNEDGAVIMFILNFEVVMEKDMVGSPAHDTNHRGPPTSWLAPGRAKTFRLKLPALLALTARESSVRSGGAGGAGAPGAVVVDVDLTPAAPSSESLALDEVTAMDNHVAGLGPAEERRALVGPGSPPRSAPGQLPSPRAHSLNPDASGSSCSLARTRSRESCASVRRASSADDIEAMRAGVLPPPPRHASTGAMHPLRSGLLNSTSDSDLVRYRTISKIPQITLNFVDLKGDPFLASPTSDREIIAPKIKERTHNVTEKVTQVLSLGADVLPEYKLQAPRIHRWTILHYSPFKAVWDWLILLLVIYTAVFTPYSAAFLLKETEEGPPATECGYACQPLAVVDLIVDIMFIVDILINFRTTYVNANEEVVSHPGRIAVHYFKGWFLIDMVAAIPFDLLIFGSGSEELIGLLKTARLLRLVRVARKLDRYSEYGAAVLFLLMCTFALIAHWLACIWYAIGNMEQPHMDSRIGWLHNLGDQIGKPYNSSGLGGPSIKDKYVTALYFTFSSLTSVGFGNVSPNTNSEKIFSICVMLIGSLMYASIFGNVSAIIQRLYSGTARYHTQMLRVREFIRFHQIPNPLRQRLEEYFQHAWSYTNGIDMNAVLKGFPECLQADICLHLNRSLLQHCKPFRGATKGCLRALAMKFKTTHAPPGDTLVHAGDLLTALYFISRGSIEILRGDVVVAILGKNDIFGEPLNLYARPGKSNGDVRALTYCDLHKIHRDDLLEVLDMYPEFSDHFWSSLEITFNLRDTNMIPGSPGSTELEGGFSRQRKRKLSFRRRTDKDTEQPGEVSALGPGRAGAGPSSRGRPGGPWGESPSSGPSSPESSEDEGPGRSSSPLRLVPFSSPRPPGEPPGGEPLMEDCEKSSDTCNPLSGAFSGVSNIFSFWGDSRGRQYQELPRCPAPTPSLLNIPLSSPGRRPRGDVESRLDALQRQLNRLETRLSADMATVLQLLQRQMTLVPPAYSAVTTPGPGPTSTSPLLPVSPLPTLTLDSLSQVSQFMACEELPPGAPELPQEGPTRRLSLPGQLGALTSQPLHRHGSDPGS
In the case of CC(C)CC(C(=O)NCC1CCCO1)N(C(=O)Cn1nnc(-c2ccc(F)cc2)n1)c1cccc(C(F)(F)F)c1 (stereo not drawn), the “hERG current change (%, negative = inhibition) at 10uM” value is reported as -0.701%. With Cc1ccc(C)c(N2CCN(c3nc4ccccc4c(=O)n3Cc3ccccc3)CC2)c1 the “hERG current change (%, negative = inhibition) at 10uM” value was 14.1%. CCCc1cc(NCCCN2CCOCC2)n2c(nc3ccccc32)c1C#N was tested, and the “hERG current change (%, negative = inhibition) at 10uM” value was -75.7%. With CCOC(=O)C1CCCCN1Cc1cc(OC)ccc1OC (stereo not drawn) the “hERG current change (%, negative = inhibition) at 10uM” value was 5.17%. O=C(NNC(=O)c1cnccc1C(F)(F)F)c1ccc(Cl)cc1 was tested, and the “hERG current change (%, negative = inhibition) at 10uM” value was 11.1%. Cn1c(OCc2cccnc2)nc2c1c(=O)n(Cc1ccccc1)c(=O)n2C was tested, and the “hERG current change (%, negative = inhibition) at 10uM” value was -56.1%. For CN1/C(=C\C=N\O)C(C)(C)c2ccccc21, the “hERG current change (%, negative = inhibition) at 10uM” value was 17.1%. For CCOC(=O)c1sc2nc(CC(=O)OC)nc(NCc3ccc(Cl)cc3)c2c1C, the “hERG current change (%, negative = inhibition) at 10uM” value was -7.35%. In the case of CCC(=O)Nc1sc2c(c1C#N)CCCCC2, the “hERG current change (%, negative = inhibition) at 10uM” value is reported as 0.0585%. For CCN(CCCNC(=O)C1CCN(C(=O)c2cc3sccc3n2C)CC1)Cc1ccccc1, the “hERG current change (%, negative = inhibition) at 10uM” value was -38.4%. For O=C(NCc1ccco1)/C(=C/C=C\c1ccccc1)NC(=O)c1ccc(Br)o1, the “hERG current change (%, negative = inhibition) at 10uM” value was -59.6%. With CCCCCCOC(=O)c1ccc(NC(=O)c2cc(OC)c(OC)c(OC)c2Br)cc1 the “hERG current change (%, negative = inhibition) at 10uM” value was 5.84%. With COc1cc(/C=C/C(=O)N(Cc2ccccc2)c2ccccn2)cc(OC)c1OC the “hERG current change (%, negative = inhibition) at 10uM” value was -23.2%. With COc1ccc(C(=O)N(Cc2ccco2)Cc2cccs2)c(O)c1 the “hERG current change (%, negative = inhibition) at 10uM” value was -6.63%. For COc1cccc(CN2CCN(C3CCN(c4cccc(C)c4C)CC3)CC2CCO)c1 (stereo not drawn), the “hERG current change (%, negative = inhibition) at 10uM” value was -66.2%. For CCOC(=O)N1CCN(CC(O)COc2ccccc2[N+](=O)[O-])CC1.Cl (stereo not drawn), the “hERG current change (%, negative = inhibition) at 10uM” value was -0.882%. For CCOCCCNC(=S)N1CCCN(c2nc3cc(C)ccc3cc2C#N)CC1, the “hERG current change (%, negative = inhibition) at 10uM” value was -30.9%. For O=C(Nc1ccc(S(=O)(=O)N2CCCC2)cc1)c1ccc2c(=O)n3c(nc2c1)CCCCC3, the “hERG current change (%, negative = inhibition) at 10uM” value was 9.23%. In the case of COc1ccc(-c2cc(CCCC(=O)NCCc3ccc(OC)cc3OC)no2)cc1, the “hERG current change (%, negative = inhibition) at 10uM” value is reported as 5.37%. With CC[N+](C)(C)CCN(Cc1ccc(Cl)cc1)c1ccccn1.[Br-] the “hERG current change (%, negative = inhibition) at 10uM” value was -68.6%. For O=C(O)C(=O)O.c1ccc(CNC23CC4CC(CC(C4)C2)C3)nc1, the “hERG current change (%, negative = inhibition) at 10uM” value was 15.3%. In the case of CCC(C)NCCC(=O)Nc1ccc(Cl)c(S(=O)(=O)Nc2ccc(Cl)cc2)c1 (stereo not drawn), the “hERG current change (%, negative = inhibition) at 10uM” value is reported as -53.6%. For COc1ccc(N=C2C(=O)N3c4c(cccc42)C(C)=CC3(C)C)cc1, the “hERG current change (%, negative = inhibition) at 10uM” value was 9%. For COc1ccc(N2CCN(C(=O)COC(=O)Cc3cccc(OC)c3)CC2)cc1, the “hERG current change (%, negative = inhibition) at 10uM” value was -20%. In the case of Cc1ccc(NC(=O)CSc2nnc(-c3cccnc3)n2-c2ccc(C)cc2)cc1, the “hERG current change (%, negative = inhibition) at 10uM” value is reported as -21.4%. With C=CCn1c(SCC(=O)Nc2nccs2)nnc1-c1cc2cccc(OC)c2o1 the “hERG current change (%, negative = inhibition) at 10uM” value was -4.98%. With OCCC1CN(CCCc2ccccc2)CCN1CCc1ccccc1 (stereo not drawn) the “hERG current change (%, negative = inhibition) at 10uM” value was -77.2%. In the case of O=C(NCc1ccccc1Cl)c1ccc2c(=O)n(CCCN3CCCC3=O)c(=S)[nH]c2c1, the “hERG current change (%, negative = inhibition) at 10uM” value is reported as -8.83%. With CCN(CC)S(=O)(=O)c1ccc(N2CCOCC2)c(NC(=O)COc2ccccc2)c1 the “hERG current change (%, negative = inhibition) at 10uM” value was -11.1%. With CC(=O)N/C(=C/c1ccc2c(c1)OCO2)C(=O)NCCO the “hERG current change (%, negative = inhibition) at 10uM” value was 9.66%. In the case of CCC(CC(C)(C)O)C(=O)NNC(=S)Nc1ccccc1 (stereo not drawn), the “hERG current change (%, negative = inhibition) at 10uM” value is reported as 5.73%. For O=C(COc1ccc(Cl)cc1)Nc1ccc(C(=O)NCc2cccnc2)cc1, the “hERG current change (%, negative = inhibition) at 10uM” value was -36.8%. In the case of O=C(N/N=C/c1cccc(OC(=O)c2ccccc2Cl)c1)c1cccnc1, the “hERG current change (%, negative = inhibition) at 10uM” value is reported as -17%. With O=C(CCCC1=NS(=O)(=O)c2ccccc2N1)N1CCN(c2ccccc2)CC1 the “hERG current change (%, negative = inhibition) at 10uM” value was -1.79%. With NC(=O)c1oc2ccccc2c1NC(=O)c1nc2ccccc2s1 the “hERG current change (%, negative = inhibition) at 10uM” value was 6.28%. For COc1cccc(CNC(=O)Nc2cccs2)c1, the “hERG current change (%, negative = inhibition) at 10uM” value was 11%. For O=C(c1ccccc1F)N1CCc2ccccc21, the “hERG current change (%, negative = inhibition) at 10uM” value was -7.14%. In the case of Cc1ccc(S(=O)(=O)Nc2ccc3cn[nH]c3c2)c(C)c1, the “hERG current change (%, negative = inhibition) at 10uM” value is reported as -18.1%. With Cc1cccc(/C(N)=N/OC(=O)c2ccc(Cl)cc2Cl)c1 the “hERG current change (%, negative = inhibition) at 10uM” value was 8.46%. With COCCN(Cc1ccccc1)C(=O)c1cccc(S(=O)(=O)N2CCN(c3ccccc3)CC2)c1 the “hERG current change (%, negative = inhibition) at 10uM” value was -52.8%. With COc1ccc(NC(=O)C2CCCN(c3cnccn3)C2)c(OC)c1 (stereo not drawn) the “hERG current change (%, negative = inhibition) at 10uM” value was 21.4%. COc1ccc2[nH]cc(C(=O)CN3CCCCC3)c2c1 was tested, and the “hERG current change (%, negative = inhibition) at 10uM” value was -8.72%. C/C=C/c1ccc(OCCCCN(C)Cc2ccccc2)c(OC)c1.O=C(O)C(=O)O was tested, and the “hERG current change (%, negative = inhibition) at 10uM” value was -79.4%. In the case of Cc1ccccc1N1CCN(Cc2cccc(C(=O)O)c2)CC1.Cl, the “hERG current change (%, negative = inhibition) at 10uM” value is reported as 1.27%. In the case of COc1ccc(CCNC(=O)CS(=O)(=O)Cc2nc(-c3ccccc3Cl)oc2C)cc1OC, the “hERG current change (%, negative = inhibition) at 10uM” value is reported as -3.23%.
